According to PubChem BioAssay (Tox21):
Inconclusive results are not listed. Active and inactive are the calls of the source. Unless noted, the call rests on the fitted dose curve.

Tests used:
[1] = Nuclear factor erythroid 2-related factor 2/antioxidant responsive element (Nrf2/ARE) small molecule agonists: qHTS cell viability counter screen in human keratinocytes (AID 1919968; active means well fitted curve in the direction sought with a large enough effect in the repeat runs; an effect the other way counts as inactive or inconclusive; further: nearly all actives have a fitted effect of over 55% in size; further: potency means the concentration at half of the fitted maximal effect)
How it was run: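 Parallel cytotoxicity read: KeratinoSens HaCaT cells, compound treatment 23 h, viability by CellTiter-Fluor fluorescence 1 h post-reagent.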

[2] = Nuclear factor erythroid 2-related factor 2/antioxidant responsive element (Nrf2/ARE) small molecule agonists: luciferase reporter gene qHTS assay in human keratinocytes (AID 1919969); further: nearly all actives have a fitted effect of over 35% in size
[3] = biological target: Gonadotropin-releasing hormone receptor (Homo sapiens) (UniProt P30968); test: Human gonadotropin-releasing hormone receptor (GnRHR) small molecule agonists, calcium flux assay in GnRHR-HEK293 cells (AID 1920063); further: nearly all actives have a fitted effect of over 35% in size
How it was run: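 Calcium flux, agonist mode, human GnRHR stably integrated in HEK293; dye 1 h at 37 C before compound; Ex/Em=480/540 kinetic read, 3 min; 15 concentrations, triplicate.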

[4] = biological target: KiSS-1 receptor (Homo sapiens) (UniProt Q969F8); test: Human kisspeptin (KISS1R) small molecule agonists, calcium flux assay in KISS1R-HEK293 cells (AID 1920064; active means well fitted curve in the direction sought with a large enough effect in the repeat runs; an effect the other way counts as inactive or inconclusive)
How it was run: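 Triplicate 15-concentration series were applied to dye-loaded human KISS1R HEK293 cells, and agonist-evoked calcium fluorescence was captured for 3 min.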

[5] = G protein-coupled receptor (GPCR) small molecule agonists, calcium flux assay: HEK293 wild type cell line counter screen (AID 1920065)
How it was run: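 Non-specific calcium responders were flagged by adding DMSO-dissolved compounds to dye-loaded cells and reading 480/540 nm fluorescence each second for 3 min; ATP served as positive control.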

[6] = p53 small molecule agonists, cell-based qHTS assay with human liver microsomes: qHTS cell viability counter screen (AID 1963579); further: nearly all actives have a fitted effect of over 45% in size
How it was run: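 In this multiplexed counter screen, the reporter plates were subsequently treated with CellTiter-Glo so that cell viability, reflected by luminescence, could be recorded for p53RE-bla cells dosed 16 h with compounds under microsomal activation (HLM and NADPH).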

[7] = p53 small molecule agonists, cell-based qHTS assay with rat liver microsomes: qHTS cell viability counter screen (AID 1963580); further: nearly all actives have a fitted effect of over 45% in size
How it was run: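 Cytotoxicity counter screen: intracellular ATP measured by CellTiter-Glo luminescence in the same wells as the beta-lactamase reporter read, on HCT-116 p53RE-bla cells exposed 16 h at 37 C to compounds with rat liver microsomes and NADPH, each 0.5 mg/mL final.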

[8] = p53 small molecule agonists, cell-based qHTS assay: qHTS cell viability counter screen (AID 1963581); further: nearly all actives have a fitted effect of over 45% in size
How it was run: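 Multiplexed with the reporter read, a CellTiter-Glo step (30 min, room temperature) gauges ATP-based viability of HCT-116 p53RE-bla cells after 16 h compound incubation at 37 C.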

[9] = biological target: 5-hydroxytryptamine receptor 2A (Homo sapiens) (UniProt P28223); test: 5-hydroxytryptamine receptor 2A (HTR2A) small molecule antagonists, cell-based qHTS assay (AID 1963586); further: nearly all actives have a fitted effect of over 45% in size; further: potency means the concentration at half of the fitted maximal effect
How it was run: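 CHO cells stably expressing human HTR2A were plated for 18 h at 37 C, then loaded with calcium dye for 1 h. Compounds were preincubated 5 min at room temperature before DOI (4 nM solution) was added. Kinetic fluorescence was read for 3 min.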

[10] = biological target: 5-hydroxytryptamine receptor 2A (Homo sapiens) (UniProt P28223); test: 5-hydroxytryptamine receptor 2A (HTR2A) small molecule agonists, cell-based qHTS assay (AID 1963587); further: nearly all actives have a fitted effect of over 30% in size
How it was run: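 CHO cells stably expressing human HTR2A, plated 18 h, loaded with calcium dye 1 h at 37 C. Agonist mode: compounds added and intracellular calcium fluorescence recorded kinetically for 2 min at 1 sec intervals.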

[11] = biological target: Muscarinic acetylcholine receptor M1 (Homo sapiens) (UniProt P11229); test: Cholinergic receptor muscarinic 1 (CHRM1) small molecule antagonists, cell-based qHTS assay (AID 1963588); further: nearly all actives have a fitted effect of over 40% in size
How it was run: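 Compounds were tested at 15 concentrations in three independent runs. Dye-loaded CHRM1-CHO cells were exposed 5 min at room temperature before stimulation by acetylcholine added at 50nM. Intracellular calcium was read kinetically on FDSS for 3 min.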

[12] = biological target: Muscarinic acetylcholine receptor M1 (Homo sapiens) (UniProt P11229); test: Cholinergic receptor muscarinic 1 (CHRM1) small molecule agonists, cell-based qHTS assay (AID 1963589); further: nearly all actives have a fitted effect of over 35% in size
How it was run: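 qHTS, 15-point titration, 3 independent runs: compounds pin-transferred onto dye-loaded CHRM1-CHO cells (human M1), calcium fluorescence followed every second to detect agonism.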

[13] = cAMP Responsive Elements (CRE) small molecule agonists, cell-based qHTS assay (AID 1963590)
How it was run: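 Quantitative HTS for CRE agonists: HEK 293T CRE-bla cells, overnight plating, 3 h compound incubation at 37 C/5% CO2, then 2 h room-temperature LiveBLAzer B/G FRET substrate loading.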

[14] = biological target: Beta-2 adrenergic receptor (Homo sapiens) (UniProt P07550); test: Adrenergic beta2 receptor (ADRB2) small molecule antagonists, cell-based qHTS assay (AID 1963592); further: nearly all actives have a fitted effect of over 50% in size; further: potency means the concentration at half of the fitted maximal effect; on activity change, negative = inhibition: series mostly up to about 92 µM
How it was run: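 Assay format: CHO-ADRB2 cells, 18-20hr seeding at 37C/5% CO2, then compound plus 1nM isoproterenol agonist mix for 0.5hr RT. Homogeneous time-resolved fluorescence cAMP detection after 1hr, expressed as 665/615 nm ratio.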

[15] = biological target: Beta-2 adrenergic receptor (Homo sapiens) (UniProt P07550); test: Adrenergic beta2 receptor (ADRB2) small molecule agonists, cell-based qHTS assay (AID 1963593);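 further: CHO cells stably overexpressing human ADRB2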
How it was run: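 CHO cells stably over-expressing ADRB2 were plated overnight at 37C, then dosed with compounds plus a stimulation mix containing 100uM IBMX and 25uM Ro-20-1724 for 0.5hr at room temperature. cAMP was measured by HTRF competition, 1hr.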

[16] = biological target: D(2) dopamine receptor (Homo sapiens) (UniProt P14416); test: Dopamine D2 receptor (DRD2) small molecule antagonists, cell-based qHTS assay (AID 1963595; active means well fitted inhibition curve with a large enough effect in the signal ratio in the repeat runs, with a control signal flat; the % refers to the signal ratio)
How it was run: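 Cells were plated and grown for 24 h at 37 °C. Ro20-1724 (0.1 mM final) went in first, then compound for 10 min. NKH477 (200 nM) with quinpirole (12 nM) followed for 30 min at RT, then HTRF detection reagents for 1 h.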

[17] = biological target: D(2) dopamine receptor (Homo sapiens) (UniProt P14416); test: Dopamine D2 receptor (DRD2) small molecule agonists, cell-based qHTS assay (AID 1963594); further: nearly all actives have a fitted effect of over 35% in size
How it was run: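 HEK293 cells stably expressing human DRD2, pre-treated with PDE inhibitor Ro20-1724 (0.1 mM final) and compound 10 min at room temperature, then stimulated with NKH477 (200nM […]) for 30 min. cAMP read by HTRF (665/620 nm).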

[18] = cAMP Responsive Elements (CRE) small molecule antagonists, cell-based qHTS assay (AID 1963591; active means well fitted inhibition curve with a large enough effect in the signal ratio in the repeat runs, not every such curve was filed as active; the % refers to the signal ratio)
How it was run: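 Fluorescence intensity from cleaved LiveBLAzer B/G substrate (2 h, room temperature) quantified CRE-bla activity in HEK 293T cells exposed 3 h to compound with 0.25 uM final NKH477.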
On the % scale 0 is the no-effect control and ±100 the full control effect.

Gonadotropin-releasing hormone receptor (Homo sapiens), sequence (P30968 whole entry, looked up): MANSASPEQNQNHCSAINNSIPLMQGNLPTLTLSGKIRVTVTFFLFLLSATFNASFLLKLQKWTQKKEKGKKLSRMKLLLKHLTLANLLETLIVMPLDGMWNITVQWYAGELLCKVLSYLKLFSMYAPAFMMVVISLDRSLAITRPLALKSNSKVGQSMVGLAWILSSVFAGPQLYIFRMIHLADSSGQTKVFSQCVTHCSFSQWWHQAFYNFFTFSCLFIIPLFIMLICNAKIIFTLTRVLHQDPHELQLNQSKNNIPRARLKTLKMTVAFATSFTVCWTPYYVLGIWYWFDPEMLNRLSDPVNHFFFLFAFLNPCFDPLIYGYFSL
D(2) dopamine receptor (Homo sapiens), sequence (P14416 whole entry, looked up): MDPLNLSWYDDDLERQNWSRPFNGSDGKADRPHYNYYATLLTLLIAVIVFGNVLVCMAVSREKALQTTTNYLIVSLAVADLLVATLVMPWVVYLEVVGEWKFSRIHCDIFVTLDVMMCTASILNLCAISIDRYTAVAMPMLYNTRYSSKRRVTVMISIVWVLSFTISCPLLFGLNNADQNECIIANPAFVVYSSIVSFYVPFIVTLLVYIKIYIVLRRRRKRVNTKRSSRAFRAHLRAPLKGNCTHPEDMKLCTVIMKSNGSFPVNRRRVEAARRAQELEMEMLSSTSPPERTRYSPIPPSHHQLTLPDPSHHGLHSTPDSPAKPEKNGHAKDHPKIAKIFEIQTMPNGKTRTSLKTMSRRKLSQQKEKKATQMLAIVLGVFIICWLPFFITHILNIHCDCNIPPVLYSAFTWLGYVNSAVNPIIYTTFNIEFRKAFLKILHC
Beta-2 adrenergic receptor (Homo sapiens), sequence (P07550 whole entry, looked up): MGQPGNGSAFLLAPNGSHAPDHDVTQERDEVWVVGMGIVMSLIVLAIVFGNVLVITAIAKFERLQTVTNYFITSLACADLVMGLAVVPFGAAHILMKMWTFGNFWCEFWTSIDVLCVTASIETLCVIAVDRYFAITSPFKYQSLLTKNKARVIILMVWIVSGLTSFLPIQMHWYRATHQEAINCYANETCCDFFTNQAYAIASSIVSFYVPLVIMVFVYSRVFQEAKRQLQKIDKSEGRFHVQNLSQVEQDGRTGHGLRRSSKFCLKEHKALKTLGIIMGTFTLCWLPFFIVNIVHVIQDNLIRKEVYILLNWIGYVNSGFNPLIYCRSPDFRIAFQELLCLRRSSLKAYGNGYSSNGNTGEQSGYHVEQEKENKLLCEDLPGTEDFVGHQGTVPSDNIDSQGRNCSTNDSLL
KiSS-1 receptor (Homo sapiens), sequence (Q969F8 whole entry, looked up): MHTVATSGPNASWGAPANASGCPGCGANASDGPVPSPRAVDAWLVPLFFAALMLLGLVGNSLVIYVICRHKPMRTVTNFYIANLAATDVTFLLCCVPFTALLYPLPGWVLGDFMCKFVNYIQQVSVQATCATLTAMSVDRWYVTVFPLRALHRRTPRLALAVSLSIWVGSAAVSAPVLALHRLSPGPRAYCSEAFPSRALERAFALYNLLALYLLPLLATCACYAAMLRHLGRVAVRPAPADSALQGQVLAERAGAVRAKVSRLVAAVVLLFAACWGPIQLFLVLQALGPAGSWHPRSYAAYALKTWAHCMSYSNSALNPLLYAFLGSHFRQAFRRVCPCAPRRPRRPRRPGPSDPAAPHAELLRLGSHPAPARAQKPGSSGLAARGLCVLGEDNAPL
Muscarinic acetylcholine receptor M1 (Homo sapiens), sequence (P11229 whole entry, looked up): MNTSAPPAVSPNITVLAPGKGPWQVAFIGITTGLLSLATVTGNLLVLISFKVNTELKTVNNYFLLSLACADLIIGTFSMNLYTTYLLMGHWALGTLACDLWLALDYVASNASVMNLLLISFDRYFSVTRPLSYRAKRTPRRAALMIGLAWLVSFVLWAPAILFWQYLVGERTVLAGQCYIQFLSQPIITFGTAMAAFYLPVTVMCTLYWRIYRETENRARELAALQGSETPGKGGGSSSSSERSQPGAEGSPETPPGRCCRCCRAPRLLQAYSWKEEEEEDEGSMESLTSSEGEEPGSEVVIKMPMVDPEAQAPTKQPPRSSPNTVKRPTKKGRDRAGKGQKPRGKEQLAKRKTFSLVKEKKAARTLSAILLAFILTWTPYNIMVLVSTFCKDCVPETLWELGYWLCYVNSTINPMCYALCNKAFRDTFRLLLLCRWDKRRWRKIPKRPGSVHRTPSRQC
5-hydroxytryptamine receptor 2A (Homo sapiens), sequence (P28223 whole entry, looked up): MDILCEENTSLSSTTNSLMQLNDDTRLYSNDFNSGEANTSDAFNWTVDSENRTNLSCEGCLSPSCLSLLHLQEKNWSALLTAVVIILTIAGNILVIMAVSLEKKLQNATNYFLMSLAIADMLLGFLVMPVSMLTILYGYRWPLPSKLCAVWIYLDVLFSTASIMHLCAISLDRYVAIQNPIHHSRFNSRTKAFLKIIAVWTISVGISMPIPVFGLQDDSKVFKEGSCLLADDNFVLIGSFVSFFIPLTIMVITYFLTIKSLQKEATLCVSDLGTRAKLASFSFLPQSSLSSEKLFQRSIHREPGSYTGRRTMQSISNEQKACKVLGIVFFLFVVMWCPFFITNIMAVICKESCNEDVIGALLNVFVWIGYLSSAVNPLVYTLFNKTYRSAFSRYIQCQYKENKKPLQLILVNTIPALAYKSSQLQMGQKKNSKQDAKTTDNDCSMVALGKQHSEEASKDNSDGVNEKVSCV

CCOC(=O)CC(=O)c1ccccc1
inactive: Potency [1] | Potency [2] | Potency [3] | Potency [4] | Potency [5] | Potency [6] | Potency [7] | Potency [8] | Potency [9] | Potency [10] | Potency [11] | Potency [12] | Potency [13] | Potency [14] | Potency [15] | Potency [16]

CCCCCCCCCCCCC1CO1 (stereo unspecified)
inactive: Potency [1] | Potency [2] | Potency [3] | Potency [4] | Potency [5] | Potency [6] | Potency [7] | Potency [8] | Potency [9] | Potency [10] | Potency [11] | Potency [12] | Potency [13] | Potency [14] | Potency [17] | Potency [16]

CN(C)c1ccncc1
inactive: Potency [1] | Potency [2] | Potency [3] | Potency [4] | Potency [5] | Potency [6] | Potency [7] | Potency [8] | Potency [9] | Potency [10] | Potency [11] | Potency [12] | Potency [18] | Potency [14] | Potency [17] | Potency [16]

Cc1ccc(NC=O)c(C)c1
inactive: Potency [1] | Potency [2] | Potency [3] | Potency [4] | Potency [5] | Potency [6] | Potency [7] | Potency [8] | Potency [9] | Potency [10] | Potency [11] | Potency [12] | Potency [13] | Potency [15] | Potency [17] | Potency [16]

CCCCCC(C)O (stereo unspecified)
inactive: Potency [1] | Potency [2] | Potency [3] | Potency [4] | Potency [5] | Potency [6] | Potency [7] | Potency [8] | Potency [9] | Potency [10] | Potency [11] | Potency [12] | Potency [13] | Potency [14] | Potency [15] | Potency [17] | Potency [16]

C=C1CC[C@H]2C[C@@H]1C2(C)C
inactive: Potency [1] | Potency [2] | Potency [3] | Potency [4] | Potency [5] | Potency [6] | Potency [7] | Potency [8] | Potency [9] | Potency [10] | Potency [11] | Potency [12] | Potency [13] | Potency [14] | Potency [15] | Potency [17] | Potency [16]

COC(C)(C)OC
inactive: Potency [1] | Potency [2] | Potency [3] | Potency [4] | Potency [5] | Potency [6] | Potency [7] | Potency [8] | Potency [9] | Potency [10] | Potency [11] | Potency [12] | Potency [13] | Potency [18] | Potency [17] | Potency [16]

CNC(C)=O
inactive: Potency [1] | Potency [2] | Potency [3] | Potency [4] | Potency [5] | Potency [6] | Potency [7] | Potency [8] | Potency [9] | Potency [10] | Potency [11] | Potency [12] | Potency [18] | Potency [14]

CC1(CN2CCC(n3c(=O)[nH]c4ccccc43)CC2)OCc2ccccc2-n2cccc21 (stereo unspecified)
inactive: Potency [2] | Potency [3] | Potency [4] | Potency [5] | Potency [6] | Potency [7] | Potency [8] | Potency [10] | Potency [11] | Potency [12] | Potency [18] | Potency [17] | Potency [16]
active: Potency [1] 29.8 µM | Potency [9] 1.83 µM | Potency [14] 29.8 µM

CN1C(C)(C)CC(O)CC1(C)C
inactive: Potency [1] | Potency [2] | Potency [3] | Potency [4] | Potency [5] | Potency [6] | Potency [7] | Potency [8] | Potency [9] | Potency [10] | Potency [11] | Potency [12] | Potency [13] | Potency [14] | Potency [17]

CCC(C)N (stereo unspecified)
inactive: Potency [1] | Potency [2] | Potency [3] | Potency [4] | Potency [5] | Potency [6] | Potency [7] | Potency [8] | Potency [9] | Potency [10] | Potency [11] | Potency [12] | Potency [13] | Potency [14] | Potency [17] | Potency [16]

CCCCCCCCCCCCCCCCCBr
inactive: activity change, negative = cytotoxicity [1] 2.19% [at 19 µM] | activity, positive = activation [2] -1.2% [at 19 µM] | activity change [3] 0.321% [at 11.8 µM, hits give high values] | activation [4] 0.212% [at 15.8 µM] | activation [5] -0.0398% [at 11.8 µM] | activity change, negative = cytotoxicity [6] 5.38% [at 13.5 µM] | activity change, negative = cytotoxicity [7] 0.54% [at 13.5 µM] | activity change, negative = cytotoxicity [8] 3.13% [at 13.5 µM] | activity, negative = inhibition [9] 31.5% [at 12.7 µM] | activation [10] 0.832% [at 15.9 µM] | activity, negative = inhibition [11] 7.9% [at 12.6 µM] | activation [12] -0.0212% [at 15.8 µM] | activation [13] -0.0773% [at 19 µM] | activity change, negative = inhibition [14] 0.719% [at 19 µM] | activation [15] 8.09% [at 19 µM] | activation [17] -0.0433% [at 19 µM] | activity change, negative = inhibition [16] 0.232% [at 18.9 µM]

Cc1ccc(C(N)=O)cc1N
inactive: Potency [1] | Potency [2] | Potency [3] | Potency [4] | Potency [5] | Potency [6] | Potency [7] | Potency [8] | Potency [9] | Potency [10] | Potency [11] | Potency [12] | Potency [13] | Potency [14] | Potency [15] | Potency [17] | Potency [16]

CN(C(=O)CN(CCO)CC(=O)N(C)C(C)(C)Cc1ccccc1)C(C)(C)Cc1ccccc1
inactive: Potency [1] | Potency [2] | Potency [3] | Potency [4] | Potency [5] | Potency [6] | Potency [7] | Potency [8] | Potency [9] | Potency [10] | Potency [11] | Potency [12] | Potency [18] | Potency [14] | Potency [17]

O=C1CCC(=O)N1Cl
inactive: Potency [1] | Potency [2] | Potency [3] | Potency [4] | Potency [5] | Potency [6] | Potency [7] | Potency [8] | Potency [9] | Potency [10] | Potency [11] | Potency [12] | Potency [13] | Potency [14] | Potency [15] | Potency [17] | Potency [16]
